Compounds with a hit are over-represented: about 0.5% of the library has one in this group of screens.
Cardiac RTF inh: cardiac RTF calcium desensitization; P19429+P45379; IANBD-labeled cardiac RTF, Ca2+ fluorescence; inhibition, % at 7.15 µM; hit rate 0.12% among 340,000;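 active = inhibition above the mean inhibition of all tested compounds plus 3 SD, cut at about 17% in these data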;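 note: assay run at fixed EC70 calcium of 1.6 mM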
Keap1 Nrf2 FP: inhibitors of human Keap1-Nrf2 protein-protein interaction. AID 504523. Q14145. inhibition, % at 9.4 µM. Keap1 Kelch-Nrf2 peptide fluorescence polarization, 1536-well. hit rate 0.15% among 340,000; in the data active = inhibition above about 12%;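 note: human Keap1 Kelch domain with fluorescein labeled Nrf2 9mer peptide probe; 0% = neutral control wells and 100% = peptide positive control; higher means more block of Keap1 binding to Nrf2 peptide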
Target sequence (Q14145 whole entry, looked up, the tested form may be a part): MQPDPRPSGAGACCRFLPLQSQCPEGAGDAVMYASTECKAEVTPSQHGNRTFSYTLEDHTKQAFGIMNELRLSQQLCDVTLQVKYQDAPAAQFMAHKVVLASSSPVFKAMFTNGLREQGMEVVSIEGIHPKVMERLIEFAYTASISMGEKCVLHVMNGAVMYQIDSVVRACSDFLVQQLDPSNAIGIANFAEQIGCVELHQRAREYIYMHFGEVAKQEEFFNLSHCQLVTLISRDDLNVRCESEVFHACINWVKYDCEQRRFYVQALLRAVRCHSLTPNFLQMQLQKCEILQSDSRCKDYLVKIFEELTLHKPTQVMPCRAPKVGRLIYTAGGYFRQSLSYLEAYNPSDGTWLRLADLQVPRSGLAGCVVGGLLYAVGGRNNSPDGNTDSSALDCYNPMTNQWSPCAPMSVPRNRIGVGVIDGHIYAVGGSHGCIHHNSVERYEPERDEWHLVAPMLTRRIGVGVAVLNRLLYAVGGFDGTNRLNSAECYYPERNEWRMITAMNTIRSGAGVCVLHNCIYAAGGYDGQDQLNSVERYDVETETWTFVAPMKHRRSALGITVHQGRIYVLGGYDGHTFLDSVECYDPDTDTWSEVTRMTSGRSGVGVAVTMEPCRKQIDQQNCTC
cardiac RTF act: cardiac RTF calcium sensitization; hit rate 0.24% among 340,000; P19429+P45379; activation, % at 7.2 µM; AID 493008; IANBD-labeled TnC RTF fluorescence at EC20 calcium; 0% EC20 calcium, 100% full calcium;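 active = activation above the mean over all tested compounds plus 3 SD, cut at about 30% in these data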;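 note: rise in fluorescence read as greater calcium sensitivity of cardiac thin filaments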
LANA DNA inh: blocks KSHV LANA C-terminal domain binding to DNA | hit rate 0.078% among 340,000 | MBP-C-LANA/FAM-LBS DNA binding, fluorescence polarization | AID 504423 | inhibition, % at 9 µM;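 active = highest replicate inhibition at or above 60% at 9 µM, even if other replicates fall short; inactive = all replicates below 60% inhibition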;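 note: 0% = neutral control wells and 100% = 4 µM acridine orange control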
RTF inh confirm: cardiac RTF calcium sensitivity inhibition, confirmation; reconstituted cardiac thin filaments, calcium sensitivity fluorescence; inhibition, % at 7.15 µM; shares compounds with Cardiac RTF inh; AID 504635; hit rate 8% among 360; in the data active = inhibition above about 18%
DNA intercal 2: intercalates DNA, flagged as C-LANA false positive; 20 tested, under 10 active; AID 588364; Acridine orange-DNA displacement, fluorescence polarization; AC50, µM (titrated, usually from 35 µM), without a hit: top-dose activity change, negative = inhibition; shares compounds with LANA DNA inh;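 active = signal drop with an AC50 no more than ten times the top valid dose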
Keap1 TSA: binds and thermally shifts human Keap1 Kelch domain; shares compounds with Keap1 Nrf2 FP; Keap1 Kelch thermal shift, delta Tm; stronger effect = higher value; max delta Tm, degrees C; hit rate 8% among 400; in the data active = max delta Tm above about 0.48 degrees C
Sypro dye melt: counter-screen for Keap1 thermal shift hits: dye-only artifacts; delta Tm, degrees C (concentration not given with the values); Sypro Orange dye-only thermal melt, no protein, delta Tm; top dose 26 µM; 140 tested, under 10 active; AID 651858; shares compounds with Keap1 Nrf2 FP;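 active = at highest dose tested, delta Tm positive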
* = called active by the depositor; nt = no result given.

SMILES	Cardiac RTF inh	Keap1 Nrf2 FP	cardiac RTF act	LANA DNA inh	RTF inh confirm	others
OCC1(CCOc2ccccc2)CCN(Cc2nc3ccc(F)cc3[nH]2)CC1	5.2	-3.2	-4.5	0.1	nt
O=C(NCc1cccnc1)c1cc(C(=O)C2CC2)c[nH]1	21.9*	-0.5	5.1	-0.6	-2.2
CCc1ccc(NC(=O)c2cc(C)no2)cc1	-3.3	5.0	-0.8	0.4	nt
COc1ccc(C2=CC3=C(Br)C(=O)C(C)(OC(=O)c4cccs4)C(=O)C3=CO2)cc1 (stereo unspecified)	19.8*	-4.3	-18.5	3.6	0.3
O=C(N/N=C/c1ccc(F)cc1)c1cc(-c2ccco2)nc2ccccc12	18.5*	1.5	-15.6	-0.1	2.7
COc1cc(CC(=O)O)ccc1O	17.6*	2.1	-1.1	0.1	-3.5
COc1ccc(CC(=O)Nc2cc(S(=O)(=O)N3CCOCC3)ccc2N2CCOCC2)cc1OC	-2.3	1.6	-0.5	-0.4	nt
N#C/C(=C\c1ccc(O)cc1)C(=O)N1CCCC1	-3.0	-3.6	0.1	-0.9	nt
O=C(OCCN1C(=O)c2ccccc2C1=O)c1cc(S(=O)(=O)N2CCOCC2)ccc1Cl	-7.3	1.5	3.7	-1.4	nt
COc1ccc(C(=O)Nc2ccc(C)cc2C(=O)c2ccccc2)c(OC)c1	17.2*	1.0	7.8	0.9	-2.2
Cc1cc(C)cc(NC(=O)CCN2CCCC2)c1	-2.9	-5.8	4.4	-0.1	nt
COC(=O)N/N=C(\C)c1ccc(OC(F)F)cc1OC(F)F	17.4*	4.7	0.8	-0.2	-6.5
O=Cc1ccc(N2CCCC2)o1	2.7	-4.3	-1.5	-0.1	nt
CCc1ccccc1NC(=O)CN(C)C(=O)CSc1nnc(Nc2cccc(C)c2C)s1	5.3	1.2	-12.3	2.0	nt
COc1cc(CN(C)C(C)C(=O)Nc2ccc([N+](=O)[O-])cc2Cl)ccc1OC(F)F (stereo unspecified)	2.0	-3.6	1.5	0.3	nt
COc1ccccc1NC(=S)N(Cc1ccccn1)Cc1ccccc1Cl	17.4*	1.7	-0.8	0.8	1.5
COCCn1c(=NC(=O)c2cc3ccccc3oc2=O)sc2cc(S(N)(=O)=O)ccc21	-7.6	-1.2	-3.8	-1.0	nt
O=S(=O)(c1ccc2nnn(O)c2c1)N1CCOCC1	1.4	-6.2	1.9	0.9	nt
O=c1[nH]c(=S)[nH]c2c1C(c1ccc(Br)cc1)c1c([nH]c(=S)[nH]c1=O)O2	69.3*	45.0*	-50.9	112.5*	1.2	Keap1 TSA=-0.12;Sypro dye melt=-25.6
CN(C)CC[C@@H](c1ccc(Cl)cc1)c1ccccn1	17.2*	0.1	2.0	-2.1	0.0
CSC(=NCc1ccc(F)cc1)NS(=O)(=O)c1cccs1	17.2*	4.9	-0.9	-3.1	0.1
CCN(CC)S(=O)(=O)c1cc(NS(=O)(=O)c2cccc(Cl)c2Cl)ccc1C	47.4*	1.8	4.8	-2.9	-1.0
Cc1ccccc1-n1c(=O)cc(N2CCc3ccccc32)[nH]c1=O	-2.1	0.8	0.6	-1.5	nt
C/C(=N\NC(=S)NCc1ccccc1)c1ccc(C)o1	20.6*	0.5	-4.5	0.3	-2.2
C=C1c2cccc(O)c2C(=O)C2C(=O)[C@]3(O)C(=O)C(C(N)=O)C(=O)[C@@H](N(C)C)[C@@H]3[C@@H](O)[C@H]12 (stereo partly specified)	61.2*	12.0*	-28.5	126.5*	10.7
SMILES	Cardiac RTF inh	Keap1 Nrf2 FP	cardiac RTF act	LANA DNA inh	RTF inh confirm	others
COc1ccc(CCC(=O)OCC(=O)Nc2c(C)n(C)n(-c3ccccc3)c2=O)cc1	-1.3	-1.5	-2.8	0.0	nt
O=C(O)/C=C/C(O)c1ccc(Cl)cc1 (stereo unspecified)	18.4*	-2.1	-3.1	-0.2	-4.8
O=S(=O)(c1ccc2ncn(O)c2c1)N1CCOCC1	22.5*	-1.5	-2.5	1.5	-8.7
CCCCC(CC)CO (stereo unspecified)	-4.3	0.1	4.2	1.5	nt
COc1ccc(-n2nnnc2SCC(=O)N(C)C2CCS(=O)(=O)C2)cc1 (stereo unspecified)	-4.1	-7.3	-1.2	1.9	nt
O=C1C(=Cc2ccco2)CCC1=Cc1ccco1	28.8*	20.1*	3.4	115.7*	60.4*	Keap1 TSA=0.86*
O=C(CSc1nnc(-c2ccc(F)cc2)n1-c1ccccc1)NCCN1C(=O)CSC1=O	-6.0	-0.6	4.9	2.3	nt
COc1cccc(-n2c(C)c3c(OC)cccc(=O)c3c2C)c1	25.3*	-0.3	1.1	-0.6	-5.0
NC(=S)Nc1nc2ccccc2s1	19.0*	1.7	-5.7	0.5	-5.3
COc1ccccc1OCC(O)COC(N)=O (stereo unspecified)	17.6*	-5.2	-0.8	3.4	2.0
O=C(O)CC(C(=O)O)N1C(=O)/C(=C/C=C/c2ccco2)SC1=S (stereo unspecified)	65.8*	-1.8	-24.8	106.0*	20.6*	DNA intercal 2=6.4%
CCN(CC(=O)Nc1ccc(OC)cc1)C(=O)c1ccc2c(=O)n3c(nc2c1)CCC3	6.7	0.5	-0.1	0.4	nt
CC(=O)Nc1sc(N/N=C/c2ccc(C)cc2)nc1-c1ccc(C)cc1	-8.2	4.3	2.0	3.1	nt
O=c1cc(N2CCc3ccccc32)[nH]c(=O)n1-c1ccccc1Cl	17.0*	2.3	-1.5	-0.1	-3.4
CCn1ncc(/C=C2/SC(=S)NC2=O)c1C	18.7*	-0.5	0.3	-1.3	-4.8
COc1ccccc1N(CC(=O)N/N=C/c1c(O)ccc2ccccc12)S(C)(=O)=O	25.7*	0.6	-5.8	0.9	11.0
O=C(CNS(=O)(=O)c1cccs1)NCc1ccc(F)cc1	-10.8	3.7	0.8	0.1	nt
Cc1[nH]nc2c1C(Cc1ccccc1)C(C#N)=C(N)O2 (stereo unspecified)	-16.7	-1.5	-0.9	0.3	nt
CCOc1ccc(C2C(C(=O)c3cccs3)=C(O)C(=O)N2Cc2cccnc2)cc1OC (stereo unspecified)	-10.1	-5.9	5.2	-0.1	nt
CN1CCN(/N=C/c2ccc(Br)cc2)CC1	20.1*	0.5	-2.1	-0.6	-6.0
CC1CCCN(C(=O)COC(=O)CSc2ccc(C(N)=O)cc2[N+](=O)[O-])C1 (stereo unspecified)	-9.8	1.2	-6.2	-0.7	nt
Cc1ccc(-n2c(SCC(=O)Nc3ccc4c(c3)OCCO4)nnc2-c2ccco2)cc1	17.4*	-0.9	1.2	-0.8	-2.5
